Test systems include SR leukemia; RPMI-8226 leukemia; OVCAR-8 ovarian; OVCAR-5 ovarian; OVCAR-4 ovarian; SK-OV-3 ovarian; IGROV1 ovarian; OVCAR-3 ovarian; HS 578T breast; NCI/ADR-RES ovarian; T-47D breast; BT-549 breast; MDA-MB-435 melanoma; SW-620 colon; MCF7 breast; HCT-116 colon; HCC-2998 colon; KM12 colon.
Assay in all cases: NCI-60 one-dose screen, 48 h (100 = growth as untreated, 0 = no growth, -100 = all killed)
What all share (conditions): 10 µM

About 83,000 compounds went through this panel and 20% of them were active in at least one assay; those are over-represented in the sample as a whole.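 Single-concentration screen, 48 h exposure, 96-well plates. Endpoint: percent growth. Below 10 = active.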 A number with no mark means an inactive call. Activity calls are given as the source filed them.

`Cc1ccc(S(=O)(=O)Nc2cccc3[nH]c(C(F)(F)F)nc23)cc1`: the growth with SR leukemia was 10.8%; with RPMI-8226 leukemia, -3.69% (active); in the experiment with OVCAR-8 ovarian, 31%; in the experiment with OVCAR-5 ovarian it was 35.3%; in the experiment on OVCAR-4 ovarian, 36%; in the experiment on SK-OV-3 ovarian, 4.74% (active). Moreover, the growth in the experiment on IGROV1 ovarian is 51.4%; with OVCAR-3 ovarian, 4.74% (active); in the experiment with HS 578T breast it was 24.4%; in the experiment on NCI/ADR-RES ovarian, 4.81% (active); with T-47D breast, 47.2%; in the experiment with BT-549 breast, 52%. The growth in the experiment on MDA-MB-435 melanoma is -31.5% (active); in the experiment on SW-620 colon, 18.6%; with MCF7 breast, 13.2%; in the experiment on HCT-116 colon it was 23.8%; in the experiment with HCC-2998 colon, 28.1%; with KM12 colon, 21%.

`Cc1ccc(NS(=O)(=O)c2ccccc2)c(NS(=O)(=O)c2ccccc2)c1`: the growth in the experiment on SR leukemia is 117%; in the experiment on RPMI-8226 leukemia, 93.4%; in the experiment with OVCAR-8 ovarian it was 105%; in the experiment on OVCAR-5 ovarian, 104%; with OVCAR-4 ovarian, 97%; with SK-OV-3 ovarian, 102%. Moreover, the growth is 107% with IGROV1 ovarian; 98% in the experiment with OVCAR-3 ovarian; 91.1% with HS 578T breast; 94.7% in the experiment with NCI/ADR-RES ovarian; 101% in the experiment with T-47D breast; 104% in the experiment with BT-549 breast. Besides, the growth in the experiment on MDA-MB-435 melanoma was 106%; in the experiment with SW-620 colon, 95.1%; in the experiment with MCF7 breast, 104%; with HCT-116 colon, 93.7%; with HCC-2998 colon, 106%; in the experiment on KM12 colon, 103%.

As for `COc1cc(-c2cc(/C=C/C(C)=O)[nH]n2)cc(OC)c1OC`, the growth was 4.57% (active) in the experiment on SR leukemia; 22.8% in the experiment on RPMI-8226 leukemia; 73.5% with OVCAR-8 ovarian; 94.5% in the experiment on OVCAR-5 ovarian; 70.8% in the experiment on OVCAR-4 ovarian; 109% in the experiment on SK-OV-3 ovarian. The growth with IGROV1 ovarian is 73.8%; in the experiment with OVCAR-3 ovarian, 85.2%; in the experiment on HS 578T breast, 91.8%; in the experiment with NCI/ADR-RES ovarian it was 80.7%; in the experiment with T-47D breast, 32.2%; in the experiment with BT-549 breast, 71.7%. Also, the growth is 61.8% in the experiment with MDA-MB-435 melanoma; 74.3% in the experiment on SW-620 colon; 41% in the experiment on MCF7 breast; 39% in the experiment on HCT-116 colon; 103% in the experiment on HCC-2998 colon; 72% with KM12 colon.

With `COc1cc2c3c(cccc3c1)C(=O)N(CCN1CCCC1)C2=O`, the growth was 2.44% (active) in the experiment on SR leukemia; 12.2% in the experiment with RPMI-8226 leukemia; 6.43% (active) with OVCAR-8 ovarian; 34.1% in the experiment on OVCAR-5 ovarian; 21.6% in the experiment on OVCAR-4 ovarian; 34.1% with SK-OV-3 ovarian. Further, the growth was 23.5% in the experiment with IGROV1 ovarian; 0.462% (active) in the experiment on OVCAR-3 ovarian; 27.1% with HS 578T breast; 13% in the experiment with NCI/ADR-RES ovarian; 25.3% with T-47D breast; 49.4% in the experiment on BT-549 breast. In addition, the growth with MDA-MB-435 melanoma is 14.4%; with SW-620 colon, 9.75% (active); in the experiment on MCF7 breast, 3.07% (active); with HCT-116 colon, 6.66% (active); with HCC-2998 colon, 44.4%; with KM12 colon, 21.3%.

In the case of `Cc1ccc(-n2nnc3c(sc4ccccc43)c2=O)cc1`, the growth in the experiment on SR leukemia was 75.1%; in the experiment with RPMI-8226 leukemia it was 46.1%; with OVCAR-8 ovarian it was 50%; in the experiment on OVCAR-5 ovarian it was 90.3%; in the experiment with OVCAR-4 ovarian it was -23.6% (active); with SK-OV-3 ovarian, 9.88% (active). Also, the growth in the experiment with IGROV1 ovarian was 23.5%; in the experiment on OVCAR-3 ovarian it was 37.1%; with HS 578T breast, 23%; in the experiment with NCI/ADR-RES ovarian, 53.7%; in the experiment with T-47D breast it was 64.2%; with BT-549 breast, 81.4%. Moreover, the growth was 59% in the experiment with MDA-MB-435 melanoma; 58.6% with SW-620 colon; 81.2% in the experiment with MCF7 breast; 3.11% (active) with HCT-116 colon; 70.8% in the experiment with HCC-2998 colon; 25.3% in the experiment with KM12 colon.

Take `Nc1ccc(C2=CC(c3ccc(Cl)cc3)N3C=CSC3=N2)cc1` (centres undefined): the growth was -11.5% (active) in the experiment with SR leukemia; -21.3% (active) in the experiment with RPMI-8226 leukemia; -1.84% (active) in the experiment with OVCAR-8 ovarian; -66.1% (active) with OVCAR-5 ovarian; 0.424% (active) with OVCAR-4 ovarian; -51% (active) in the experiment on SK-OV-3 ovarian. In addition, the growth was -88.8% (active) in the experiment with IGROV1 ovarian; -63.1% (active) in the experiment with OVCAR-3 ovarian; 16.8% with HS 578T breast; 31.6% with NCI/ADR-RES ovarian; -11% (active) with T-47D breast; -50.7% (active) in the experiment on BT-549 breast. In addition, the growth is -65.7% (active) in the experiment on MDA-MB-435 melanoma; -60.5% (active) with SW-620 colon; -32.1% (active) in the experiment on MCF7 breast; -89.3% (active) with HCT-116 colon; -95.7% (active) in the experiment with HCC-2998 colon; -41.4% (active) in the experiment on KM12 colon.

For the compound `OC(CNC1CCCC1)Cn1c2ccccc2c2ccccc21` (centres undefined), the growth in the experiment on SR leukemia is -32.5% (active); with RPMI-8226 leukemia, 1.44% (active); in the experiment on OVCAR-8 ovarian, 24.2%; with OVCAR-5 ovarian it was 103%; with OVCAR-4 ovarian it was 36.2%; with SK-OV-3 ovarian it was 59.7%. Further, the growth with IGROV1 ovarian was 30.9%; with OVCAR-3 ovarian, 36.4%; with HS 578T breast it was 63.6%; with NCI/ADR-RES ovarian, 15.1%; in the experiment with T-47D breast, -1.44% (active); in the experiment with BT-549 breast, 53.8%. Further, the growth in the experiment with MDA-MB-435 melanoma is -2.91% (active); in the experiment with SW-620 colon, -25.5% (active); in the experiment on MCF7 breast it was -66.2% (active); in the experiment on HCT-116 colon, -37.3% (active); in the experiment on HCC-2998 colon, 1.39% (active); with KM12 colon it was 21.6%.

On to `c1ccc(CC(NCCNC(Cc2ccccc2)c2ccccc2)c2ccccc2)cc1` (centres undefined), for which the growth in the experiment on SR leukemia is -33.7% (active); with RPMI-8226 leukemia it was -41.1% (active); in the experiment on OVCAR-8 ovarian, 22.5%; in the experiment on OVCAR-5 ovarian, 55.2%; in the experiment on OVCAR-4 ovarian, 35.6%; with SK-OV-3 ovarian, 84%. The growth in the experiment with IGROV1 ovarian was 36.4%; with OVCAR-3 ovarian, 22.9%; in the experiment with HS 578T breast, 73.4%; in the experiment on NCI/ADR-RES ovarian, 38.8%; with T-47D breast, 13.9%; in the experiment with BT-549 breast, 56.6%. Also, the growth with MDA-MB-435 melanoma is 38%; in the experiment with SW-620 colon, 5.83% (active); in the experiment on MCF7 breast, -7.95% (active); with HCT-116 colon it was -25.3% (active); in the experiment on HCC-2998 colon, 3.25% (active); with KM12 colon, 16.3%.

These data come from PubChem BioAssay (NCI).
